Data published in PMC7862700, “An all-to-all approach to the identification of sequence-specific readers for epigenetic DNA modifications on cytosine”.

Experiments:
Experiment in all cases: DAPPL (digital affinity profiling via proximity ligation, sequencing); 10 mM Tris-HCl pH 7.5, 50 mM NaCl, 1 mM DTT, 4% glycerol, room temperature, 30 min; GST-TFs on glutathione beads, 16-mer random dsDNA library, 0.1% formaldehyde crosslink after washing; high values mean tight binding
FEV = biological target: T1, FEV (Homo sapiens, UniProt Q99581 1-238); conditions: protein: recombinant; tags: N-terminal GST; dsDNA, one strand shown
T1 sequence: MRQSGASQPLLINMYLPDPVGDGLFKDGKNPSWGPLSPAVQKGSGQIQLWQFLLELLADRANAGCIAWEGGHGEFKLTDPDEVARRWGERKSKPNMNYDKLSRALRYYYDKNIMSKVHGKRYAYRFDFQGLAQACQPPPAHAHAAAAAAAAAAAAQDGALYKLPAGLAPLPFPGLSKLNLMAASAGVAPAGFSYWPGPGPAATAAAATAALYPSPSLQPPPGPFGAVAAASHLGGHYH
Method in brief: (§1)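 Human transcription factors were made in yeast as GST fusions, captured on glutathione beads and barcoded with DNA. With a tag-only sample included, the pool was incubated with 200 nmole of a random double-stranded 16-mer DNA library in Tris/NaCl/DTT/glycerol buffer at room temperature for 30 min, then crosslinked with 0.1% formaldehyde after washing, ligated by proximity, amplified and sequenced. For binding signal, each hexamer's read frequency for a factor is divided by its frequency for the tag-only sample.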

ETV5 = ETV5 (Homo sapiens, UniProt P41161 1-510); conditions: protein: recombinant; tags: N-terminal GST; dsDNA, one strand shown
Sequence of ETV5 (P41161 whole entry): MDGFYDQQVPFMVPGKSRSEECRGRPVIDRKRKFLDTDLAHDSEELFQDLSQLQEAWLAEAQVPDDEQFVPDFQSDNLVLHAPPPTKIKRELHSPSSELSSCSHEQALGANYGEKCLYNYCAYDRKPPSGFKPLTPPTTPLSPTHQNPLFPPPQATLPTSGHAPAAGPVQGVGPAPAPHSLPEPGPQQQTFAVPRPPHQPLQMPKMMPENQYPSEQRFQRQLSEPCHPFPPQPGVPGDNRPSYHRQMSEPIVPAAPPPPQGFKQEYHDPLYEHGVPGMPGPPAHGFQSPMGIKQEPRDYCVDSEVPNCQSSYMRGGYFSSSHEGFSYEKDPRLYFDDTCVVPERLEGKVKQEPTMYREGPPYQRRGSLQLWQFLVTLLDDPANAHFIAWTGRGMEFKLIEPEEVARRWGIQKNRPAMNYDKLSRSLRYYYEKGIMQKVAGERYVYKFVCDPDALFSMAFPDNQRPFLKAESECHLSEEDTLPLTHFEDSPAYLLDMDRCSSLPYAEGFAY
Method in brief: as §1

HSF1 = HSF1 (Homo sapiens, UniProt Q00613 1-529); conditions: protein: recombinant; tags: N-terminal GST; chain copies: 3; dsDNA, one strand shown
Sequence of HSF1 (Q00613 whole entry): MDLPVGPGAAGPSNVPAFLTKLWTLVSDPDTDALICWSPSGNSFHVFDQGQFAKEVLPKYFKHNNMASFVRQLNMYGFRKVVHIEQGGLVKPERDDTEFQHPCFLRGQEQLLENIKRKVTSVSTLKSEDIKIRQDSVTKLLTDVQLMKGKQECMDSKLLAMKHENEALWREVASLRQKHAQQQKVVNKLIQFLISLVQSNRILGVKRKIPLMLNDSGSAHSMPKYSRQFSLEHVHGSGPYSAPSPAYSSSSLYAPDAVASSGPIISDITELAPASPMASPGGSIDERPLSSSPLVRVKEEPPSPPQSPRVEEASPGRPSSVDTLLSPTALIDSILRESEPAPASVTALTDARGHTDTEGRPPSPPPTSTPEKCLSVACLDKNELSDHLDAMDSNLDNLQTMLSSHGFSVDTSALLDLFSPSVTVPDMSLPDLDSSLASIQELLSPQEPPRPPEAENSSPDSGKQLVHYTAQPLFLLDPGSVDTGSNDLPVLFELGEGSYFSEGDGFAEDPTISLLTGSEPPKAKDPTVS
Method in brief: as §1

SPIC = biological target: T2, SPIC (Homo sapiens, UniProt Q8N5J4 1-248); conditions: protein: recombinant; tags: N-terminal GST; dsDNA, one strand shown
T2 sequence: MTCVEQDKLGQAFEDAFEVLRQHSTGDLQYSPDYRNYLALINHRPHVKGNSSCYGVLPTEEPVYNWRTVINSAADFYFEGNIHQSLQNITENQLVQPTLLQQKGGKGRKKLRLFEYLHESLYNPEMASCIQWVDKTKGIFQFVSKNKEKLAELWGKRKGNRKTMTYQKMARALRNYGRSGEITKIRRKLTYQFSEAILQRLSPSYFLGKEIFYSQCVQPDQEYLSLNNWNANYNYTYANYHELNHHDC
Method in brief: as §1

ELF4 = ELF4 (Homo sapiens, UniProt Q99607 1-663); conditions: protein: recombinant; tags: N-terminal GST; dsDNA, one strand shown
Sequence of ELF4 (Q99607 whole entry): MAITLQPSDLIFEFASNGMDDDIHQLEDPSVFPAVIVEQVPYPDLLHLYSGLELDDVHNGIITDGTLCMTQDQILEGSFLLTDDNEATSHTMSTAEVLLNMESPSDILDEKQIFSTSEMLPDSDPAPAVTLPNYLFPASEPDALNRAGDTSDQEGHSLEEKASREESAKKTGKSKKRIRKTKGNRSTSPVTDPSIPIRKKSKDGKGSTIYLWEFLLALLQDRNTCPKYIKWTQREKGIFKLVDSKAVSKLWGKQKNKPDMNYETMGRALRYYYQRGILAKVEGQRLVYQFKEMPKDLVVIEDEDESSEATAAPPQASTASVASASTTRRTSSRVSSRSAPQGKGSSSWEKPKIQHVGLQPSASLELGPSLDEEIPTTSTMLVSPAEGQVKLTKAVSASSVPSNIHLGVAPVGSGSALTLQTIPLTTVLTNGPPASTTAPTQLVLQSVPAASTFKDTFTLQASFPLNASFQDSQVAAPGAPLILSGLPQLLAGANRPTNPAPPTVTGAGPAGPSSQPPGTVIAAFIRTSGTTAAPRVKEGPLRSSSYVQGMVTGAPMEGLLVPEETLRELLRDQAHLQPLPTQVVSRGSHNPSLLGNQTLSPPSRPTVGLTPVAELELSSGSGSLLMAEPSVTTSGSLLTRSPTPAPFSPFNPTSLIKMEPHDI
Method in brief: as §1

ELK4 = biological target: T3, ELK4 (Homo sapiens, UniProt P28324-2 1-405); conditions: protein: recombinant; tags: N-terminal GST; dsDNA, one strand shown
T3 sequence: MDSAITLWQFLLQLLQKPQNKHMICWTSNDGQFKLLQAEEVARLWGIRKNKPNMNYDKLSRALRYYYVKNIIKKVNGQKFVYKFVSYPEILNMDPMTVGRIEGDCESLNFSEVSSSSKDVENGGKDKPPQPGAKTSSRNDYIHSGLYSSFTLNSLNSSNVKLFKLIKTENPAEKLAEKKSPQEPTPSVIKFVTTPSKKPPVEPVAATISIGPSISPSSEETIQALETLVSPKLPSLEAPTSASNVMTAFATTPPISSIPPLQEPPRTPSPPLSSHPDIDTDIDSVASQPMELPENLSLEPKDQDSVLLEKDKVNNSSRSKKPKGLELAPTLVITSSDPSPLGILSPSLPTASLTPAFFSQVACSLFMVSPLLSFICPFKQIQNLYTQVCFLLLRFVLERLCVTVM
Method in brief: as §1

ETV2 = biological target: T4, ETV2 (Homo sapiens, UniProt O00321 1-342); conditions: protein: recombinant; tags: N-terminal GST; dsDNA, one strand shown
T4 sequence: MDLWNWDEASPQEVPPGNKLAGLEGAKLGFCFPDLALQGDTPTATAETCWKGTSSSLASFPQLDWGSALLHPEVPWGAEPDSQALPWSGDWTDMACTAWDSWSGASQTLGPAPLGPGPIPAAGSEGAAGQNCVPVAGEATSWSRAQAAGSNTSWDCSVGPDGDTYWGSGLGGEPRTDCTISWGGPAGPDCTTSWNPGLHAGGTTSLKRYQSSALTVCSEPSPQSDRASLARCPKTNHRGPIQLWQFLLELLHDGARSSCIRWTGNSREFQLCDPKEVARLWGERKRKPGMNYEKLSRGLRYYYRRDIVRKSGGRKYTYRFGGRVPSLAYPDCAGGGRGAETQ
Method in brief: as §1

ELF3 = biological target: T5, ELF3 (Homo sapiens, UniProt P78545 1-371); conditions: protein: recombinant; tags: N-terminal GST; dsDNA, one strand shown
T5 sequence: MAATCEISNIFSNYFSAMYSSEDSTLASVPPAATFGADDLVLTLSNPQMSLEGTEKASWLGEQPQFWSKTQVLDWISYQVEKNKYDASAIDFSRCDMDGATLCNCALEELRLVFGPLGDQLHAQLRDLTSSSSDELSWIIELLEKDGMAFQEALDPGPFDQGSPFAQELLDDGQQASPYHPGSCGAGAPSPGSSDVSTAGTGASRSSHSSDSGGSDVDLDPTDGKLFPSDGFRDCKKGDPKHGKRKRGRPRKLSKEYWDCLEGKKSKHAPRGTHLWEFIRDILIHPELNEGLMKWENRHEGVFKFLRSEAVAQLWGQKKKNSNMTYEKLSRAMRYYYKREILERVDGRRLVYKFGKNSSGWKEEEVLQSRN
Method in brief: as §1

CRX = CRX (Homo sapiens, UniProt O43186 1-299); conditions: protein: recombinant; tags: N-terminal GST; dsDNA, one strand shown
Sequence of CRX (O43186 whole entry): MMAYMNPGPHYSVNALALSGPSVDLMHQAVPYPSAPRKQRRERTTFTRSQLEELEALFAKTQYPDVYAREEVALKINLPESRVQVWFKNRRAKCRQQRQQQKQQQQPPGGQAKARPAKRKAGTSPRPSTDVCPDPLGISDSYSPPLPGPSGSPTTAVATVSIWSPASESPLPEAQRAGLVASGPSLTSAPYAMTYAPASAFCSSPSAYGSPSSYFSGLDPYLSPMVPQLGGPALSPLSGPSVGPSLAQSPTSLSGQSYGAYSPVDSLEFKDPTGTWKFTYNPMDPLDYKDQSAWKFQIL
Method in brief: as §1

ETV1 = ETV1 (Homo sapiens, UniProt P50549 1-477); conditions: protein: recombinant; tags: N-terminal GST; dsDNA, one strand shown
Sequence of ETV1 (P50549 whole entry): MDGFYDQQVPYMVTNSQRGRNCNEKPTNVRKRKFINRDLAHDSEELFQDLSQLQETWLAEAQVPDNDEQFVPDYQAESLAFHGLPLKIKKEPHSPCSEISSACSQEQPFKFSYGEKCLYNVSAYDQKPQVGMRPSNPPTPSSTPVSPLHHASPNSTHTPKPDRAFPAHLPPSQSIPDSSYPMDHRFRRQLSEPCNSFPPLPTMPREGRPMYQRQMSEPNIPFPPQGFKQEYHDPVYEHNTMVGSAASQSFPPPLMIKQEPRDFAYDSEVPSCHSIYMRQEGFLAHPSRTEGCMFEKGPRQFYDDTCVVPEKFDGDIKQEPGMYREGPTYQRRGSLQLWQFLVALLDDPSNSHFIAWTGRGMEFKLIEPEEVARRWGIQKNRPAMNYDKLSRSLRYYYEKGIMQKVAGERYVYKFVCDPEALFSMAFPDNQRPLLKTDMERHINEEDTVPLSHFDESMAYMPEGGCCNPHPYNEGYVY
Method in brief: as §1

ERF = biological target: T6, ERF (Homo sapiens, UniProt P50548 1-548); conditions: protein: recombinant; tags: N-terminal GST; dsDNA, one strand shown
T6 sequence: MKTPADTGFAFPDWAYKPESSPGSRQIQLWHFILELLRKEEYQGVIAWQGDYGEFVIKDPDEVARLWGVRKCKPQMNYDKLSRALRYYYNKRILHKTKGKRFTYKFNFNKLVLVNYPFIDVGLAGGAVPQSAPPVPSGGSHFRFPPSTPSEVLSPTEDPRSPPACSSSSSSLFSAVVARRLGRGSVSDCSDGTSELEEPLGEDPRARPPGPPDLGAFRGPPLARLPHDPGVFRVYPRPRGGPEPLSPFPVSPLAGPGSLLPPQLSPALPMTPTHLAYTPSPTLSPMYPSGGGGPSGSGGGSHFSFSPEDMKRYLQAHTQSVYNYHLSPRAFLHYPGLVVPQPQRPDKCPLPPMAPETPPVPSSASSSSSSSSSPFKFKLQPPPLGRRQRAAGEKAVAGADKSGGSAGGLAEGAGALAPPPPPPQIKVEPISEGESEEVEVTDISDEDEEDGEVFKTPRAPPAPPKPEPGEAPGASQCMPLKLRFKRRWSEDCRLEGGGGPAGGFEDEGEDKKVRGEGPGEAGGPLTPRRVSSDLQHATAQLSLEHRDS
Method in brief: as §1

ETV3L = biological target: T7, ETV3L (Homo sapiens, UniProt Q6ZN32 1-361); conditions: protein: recombinant; tags: N-terminal GST; dsDNA, one strand shown
T7 sequence: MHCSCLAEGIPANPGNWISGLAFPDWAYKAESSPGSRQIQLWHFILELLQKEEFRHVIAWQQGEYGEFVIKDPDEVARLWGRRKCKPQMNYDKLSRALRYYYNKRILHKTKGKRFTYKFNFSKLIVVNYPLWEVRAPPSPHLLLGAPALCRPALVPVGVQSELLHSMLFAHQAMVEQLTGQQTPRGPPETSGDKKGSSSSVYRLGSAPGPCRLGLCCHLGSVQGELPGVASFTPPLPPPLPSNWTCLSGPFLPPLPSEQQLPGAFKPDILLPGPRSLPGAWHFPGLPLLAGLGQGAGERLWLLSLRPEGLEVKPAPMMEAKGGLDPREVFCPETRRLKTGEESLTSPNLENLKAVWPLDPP
Method in brief: as §1

ETS2 = biological target: T8, ETS2 (Homo sapiens, UniProt P15036 1-469); conditions: protein: recombinant; tags: N-terminal GST; dsDNA, one strand shown
T8 sequence: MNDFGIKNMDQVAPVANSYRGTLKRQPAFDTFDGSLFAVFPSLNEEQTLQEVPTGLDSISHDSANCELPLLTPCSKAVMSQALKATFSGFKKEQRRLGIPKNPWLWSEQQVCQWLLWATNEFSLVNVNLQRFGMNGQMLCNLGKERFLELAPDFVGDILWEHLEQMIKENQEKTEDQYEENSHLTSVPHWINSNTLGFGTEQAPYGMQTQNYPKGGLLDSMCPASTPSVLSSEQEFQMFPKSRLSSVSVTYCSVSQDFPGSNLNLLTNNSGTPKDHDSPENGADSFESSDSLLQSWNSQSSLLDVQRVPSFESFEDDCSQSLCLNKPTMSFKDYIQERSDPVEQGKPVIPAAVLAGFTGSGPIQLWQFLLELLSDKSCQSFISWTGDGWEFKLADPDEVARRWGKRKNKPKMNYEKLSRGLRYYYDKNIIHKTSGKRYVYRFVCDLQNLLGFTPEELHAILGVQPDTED
Method in brief: as §1

SPDEF = biological target: T9, SPDEF (Homo sapiens, UniProt O95238 1-335); conditions: protein: recombinant; tags: N-terminal GST; dsDNA, one strand shown
T9 sequence: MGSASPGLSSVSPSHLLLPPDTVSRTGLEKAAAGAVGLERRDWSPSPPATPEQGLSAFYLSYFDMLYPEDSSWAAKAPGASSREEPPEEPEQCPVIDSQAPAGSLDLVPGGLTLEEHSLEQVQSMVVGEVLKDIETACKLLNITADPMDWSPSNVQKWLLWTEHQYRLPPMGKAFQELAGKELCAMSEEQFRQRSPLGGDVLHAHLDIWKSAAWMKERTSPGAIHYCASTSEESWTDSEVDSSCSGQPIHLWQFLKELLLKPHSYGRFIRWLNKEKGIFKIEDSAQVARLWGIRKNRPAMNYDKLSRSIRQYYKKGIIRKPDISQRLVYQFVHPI
Method in brief: as §1

ETV7 = biological target: T10, ETV7 (Homo sapiens, UniProt Q9Y603 1-341); conditions: protein: recombinant; tags: N-terminal GST; dsDNA, one strand shown
T10 sequence: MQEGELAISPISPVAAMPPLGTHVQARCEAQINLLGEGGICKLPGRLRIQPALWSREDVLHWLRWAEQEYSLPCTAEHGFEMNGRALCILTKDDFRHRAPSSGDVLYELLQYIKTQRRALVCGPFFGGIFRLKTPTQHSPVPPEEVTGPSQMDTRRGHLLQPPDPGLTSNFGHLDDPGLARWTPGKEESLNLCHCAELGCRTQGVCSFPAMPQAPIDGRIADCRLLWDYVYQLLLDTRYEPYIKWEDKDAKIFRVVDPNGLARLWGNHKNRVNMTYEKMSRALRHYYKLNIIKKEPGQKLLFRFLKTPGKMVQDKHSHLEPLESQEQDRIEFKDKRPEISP
Method in brief: as §1

ELF5 = biological target: T11, ELF5 (Homo sapiens, UniProt Q9UKW6-2 1-255); conditions: protein: recombinant; tags: N-terminal GST; dsDNA, one strand shown
T11 sequence: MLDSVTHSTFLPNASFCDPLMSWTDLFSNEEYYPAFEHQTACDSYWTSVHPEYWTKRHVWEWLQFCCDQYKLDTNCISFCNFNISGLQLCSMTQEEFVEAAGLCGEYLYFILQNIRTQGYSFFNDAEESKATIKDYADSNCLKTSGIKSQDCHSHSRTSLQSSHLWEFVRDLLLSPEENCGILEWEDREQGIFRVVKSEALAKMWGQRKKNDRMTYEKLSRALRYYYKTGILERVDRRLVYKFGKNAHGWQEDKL
Method in brief: as §1

ETV3 = biological target: T12, ETV3 (Homo sapiens, UniProt P41162-2 1-143); conditions: protein: recombinant; tags: N-terminal GST; dsDNA, one strand shown
T12 sequence: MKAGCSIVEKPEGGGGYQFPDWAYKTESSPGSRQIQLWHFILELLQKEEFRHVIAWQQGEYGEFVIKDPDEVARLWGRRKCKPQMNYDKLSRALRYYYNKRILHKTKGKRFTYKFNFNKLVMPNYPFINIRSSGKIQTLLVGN
Method in brief: as §1

ETV6 = ETV6 (Homo sapiens, UniProt P41212 1-452); conditions: protein: recombinant; tags: N-terminal GST; dsDNA, one strand shown
Sequence of ETV6 (P41212 whole entry): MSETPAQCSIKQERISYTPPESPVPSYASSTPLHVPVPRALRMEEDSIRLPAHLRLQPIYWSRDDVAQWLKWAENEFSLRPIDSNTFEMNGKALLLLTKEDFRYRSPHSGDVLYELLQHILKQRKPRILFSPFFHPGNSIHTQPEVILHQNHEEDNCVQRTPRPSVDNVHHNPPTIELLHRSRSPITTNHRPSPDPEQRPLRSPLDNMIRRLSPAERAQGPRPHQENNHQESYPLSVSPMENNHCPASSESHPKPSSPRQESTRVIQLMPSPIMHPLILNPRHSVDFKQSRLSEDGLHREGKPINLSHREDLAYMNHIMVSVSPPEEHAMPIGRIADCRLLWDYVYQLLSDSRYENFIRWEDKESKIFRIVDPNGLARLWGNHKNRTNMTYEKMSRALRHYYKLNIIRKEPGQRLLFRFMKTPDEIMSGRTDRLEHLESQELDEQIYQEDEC
Method in brief: as §1

AACCTT
binding signal (FEV): 1.24 fold enrichment (6-mer frequency, TF over GST control)
binding signal (ETV5): 1.3 fold enrichment (6-mer frequency, TF over GST control)
binding signal (HSF1): 1.66 fold enrichment (6-mer frequency, TF over GST control)
binding signal (SPIC): 1.17 fold enrichment (6-mer frequency, TF over GST control)
binding signal (ELF4): 1.27 fold enrichment (6-mer frequency, TF over GST control)
binding signal (ELK4): 1.36 fold enrichment (6-mer frequency, TF over GST control)
binding signal (ETV2): 1.13 fold enrichment (6-mer frequency, TF over GST control)
binding signal (ELF3): 1.23 fold enrichment (6-mer frequency, TF over GST control)
binding signal (CRX): 1.39 fold enrichment (6-mer frequency, TF over GST control)
binding signal (ETV1): 1.29 fold enrichment (6-mer frequency, TF over GST control)
binding signal (ERF): 1.39 fold enrichment (6-mer frequency, TF over GST control)
binding signal (ETV3L): 1.27 fold enrichment (6-mer frequency, TF over GST control)
binding signal (ETS2): 1.38 fold enrichment (6-mer frequency, TF over GST control)
binding signal (SPDEF): 1.29 fold enrichment (6-mer frequency, TF over GST control)
binding signal (ETV7): 1.29 fold enrichment (6-mer frequency, TF over GST control)
binding signal (ELF5): 1.33 fold enrichment (6-mer frequency, TF over GST control)
binding signal (ETV3): 1.28 fold enrichment (6-mer frequency, TF over GST control)
binding signal (ETV6): 1.27 fold enrichment (6-mer frequency, TF over GST control)
